From PubChem BioAssay
In the library only some 2.3% were active in any assay of this set; here they are far more common.
RGS12 GoLoco inh – blocks human Gai1 binding to RGS12 GoLoco peptide, red readout; actives 0.44% (n = 230,000); Potency, µM (highest dose often 61.6 µM), inactives show at the top dose activity, negative = inhibition, usual class: inhibitors; Gai1:RGS12 GoLoco peptide FP, rhodamine, 10 min; active means well fitted inhibition curve with a large enough effect, not every such curve was filed as active; inactive means no such curve, though single readings can be large or run the other way; further: potency means the concentration at half of the fitted maximal effect; on the % scale 0 is the no-effect control and ±100 the full control effect; nearly all actives have a fitted effect of over 30% in size
Target sequence (P63096 whole entry, looked up): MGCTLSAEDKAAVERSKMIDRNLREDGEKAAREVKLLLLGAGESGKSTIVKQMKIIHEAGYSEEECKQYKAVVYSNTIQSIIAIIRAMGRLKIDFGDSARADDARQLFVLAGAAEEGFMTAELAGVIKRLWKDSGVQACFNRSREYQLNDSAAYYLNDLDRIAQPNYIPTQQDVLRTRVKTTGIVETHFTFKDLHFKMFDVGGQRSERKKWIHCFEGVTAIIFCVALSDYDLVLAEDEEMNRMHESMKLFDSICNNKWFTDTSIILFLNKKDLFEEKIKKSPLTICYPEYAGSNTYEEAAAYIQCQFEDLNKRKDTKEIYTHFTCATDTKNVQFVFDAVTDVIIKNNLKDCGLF
FBPA coupling cs – inhibits coupling enzyme system, counter-screen for aldolase hits. coupling enzyme system counterscreen, AmpLite Red fluorescence. AID 2472. actives 0.67% (n = 290,000). activity change, negative = inhibition, % at 58.2 µM, hits read low; in the data active means activity change below about -30%; further: on the % scale 0 is the no-effect control and ±100 the full control effect
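Counterscreen of the coupled detection system alone, without aldolase: glyceraldehyde-3-phosphate coupling enzymes plus AmpLite Red readout. Compounds at 57.5 uM final, 10 min RT preincubation, 20 min RT reaction, fluorescence 525/598 nm.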
KDM4E inh – inhibitors of human JMJD2E histone demethylase; Potency, µM (titrated, usually from 57.1 µM), inactives show at the highest dose activity change, negative = inhibition, actives largely listed as inhibitors; actives 1.6% (n = 230,000); AID 2147; JMJD2E catalytic domain, FDH-coupled NADH fluorescence (FDH is formaldehyde dehydrogenase);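 further: potency means the concentration at half of the fitted maximal effect; 0% = wells with enzyme and -100% = buffer wells without enzyme; nearly all actives have a fitted effect of over 50% in size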
Target sequence (B2RXH2 1-337 limits assumed): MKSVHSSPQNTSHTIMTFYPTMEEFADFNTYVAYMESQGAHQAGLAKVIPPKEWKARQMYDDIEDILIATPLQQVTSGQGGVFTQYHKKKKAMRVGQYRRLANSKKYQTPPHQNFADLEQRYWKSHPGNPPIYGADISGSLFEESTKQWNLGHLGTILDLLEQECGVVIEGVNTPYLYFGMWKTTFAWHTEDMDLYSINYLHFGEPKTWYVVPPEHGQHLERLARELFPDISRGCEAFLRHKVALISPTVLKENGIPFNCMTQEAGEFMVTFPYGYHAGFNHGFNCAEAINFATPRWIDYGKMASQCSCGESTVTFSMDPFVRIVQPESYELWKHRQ
HttQ103 aggreg – mutant huntingtin aggregation inhibition. PC12 HttQ103-GFP aggregates, Acumen cytometry, 40 h. Potency, µM (titrated, usually from 46.1 µM), inactives show at the top dose activity change, negative = inhibition, hits mostly inhibitors. actives 1.1% (n = 220,000); further: potency means the concentration at half of the fitted maximal effect; on the % scale 0 is the no-effect control and ±100 the full control effect; nearly all actives have a fitted effect of over 60% in size
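PC12 cells with ecdysone-inducible HTT exon1 Q103-GFP, induced by 100 nM tebufenozide, given compounds in a concentration series. GFP aggregates (1–25 um, 6 SD above background) counted in lysates by laser-scanning cytometry, 488 nm excitation.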
VDR inh – blocks the human vitamin D receptor | Potency, µM, for the others: max response, negative = inhibition, actives largely listed as inhibitors | VDR-SRC2-3 peptide fluorescence polarization, 2 h | P11473 | actives 0.93% (n = 400,000) | AID 504847; further: potency means the concentration at half of the fitted maximal effect; on the % scale 0 is the no-effect control and ±100 the full control effect
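Compounds are added to VDR with labelled SRC2-3 coactivator peptide and held 2 h at room temperature. Inhibition of the VDR–peptide interaction is then read as a change in fluorescence polarization.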
HTT cytoprotect – protects HTT-Q103 PC12 cells, measured by ATP; PC12 HTT-Q103 induced, cytoprotection, ATP luminescence, 40 h; Potency, µM (doses to about 56.4 µM), for inactives: cytoprotection (ATP increase), hits mostly activators; AID 1471; actives 0.14% (n = 230,000); further: potency means the concentration at half of the fitted maximal effect; % of control where 0% means no effect; nearly all actives have a fitted effect of over 45% in size
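Compounds added alongside 100 nM tebufenozide, which induces toxic Q103 huntingtin exon 1-GFP in stable PC12 cells; surviving cells quantified by luminescent ATP measurement. Medium: phenol red-free DMEM, 5% equine and 5% calf serum.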
The depositor's hits bear a star; ? = inconclusive; . = no result shown; [ ] = dose if it differs, or a comment. Unless noted, the call rests on the fitted dose curve; in most records, active means well fitted curve in the direction sought with a large enough effect; inconclusive means small, poorly fitted or top-dose-only effect, or another doubt; inactive means no such curve, though single readings can be large; an effect the other way counts as inactive or inconclusive.

SMILES	RGS12 GoLoco inh	FBPA coupling cs	KDM4E inh	HttQ103 aggreg	VDR inh	HTT cytoprotect
Cc1c2ccccc2nc2ccccc12	.	.	.	.	-20%	.
Cc1noc(C)c1CSc1nc2ccccc2n1CCc1ccccc1	14%	-6	-4%	14%	79µM*	-20%[0.074 µM]
CCOC(=O)c1c(N)sc(-c2ccccc2)c1C	-1%	2	-1%	-15%	-15%	-20%[10 µM]
N#CC1=C(N)SC(N)=C(C#N)C1CCC1CCCCC1	94%	3	?	0.89µM*	.	10%[10 µM]
CC(=O)c1ccc(NC(=O)CSc2nnc(NC(=O)C3CC3)s2)cc1	.	.	.	.	-7%	.
Oc1ccc(Nc2nc(-c3ccccc3)nc3ccccc23)cc1	.	1	.	.	-21%	.
c1ccc2c(CSCc3cccc4ccccc34)cccc2c1	7%[14.2 µM]	.	.	.	.	6%[10 µM]
CC1(C)CC(=O)C=C(NCCN2CCN(C(=O)Nc3ccccc3)CC2)C1	14%	3	-1%	5.6µM*	17%	7%[10 µM]
O=C(c1ccncc1)N1CCC2(CCCN(c3cccc(-c4ccccc4)c3)C2)CC1	140%	-1	.	.	45µM*	17%
COc1ccccc1OC(=O)CCc1nc2ccccc2s1	29%	-2	-20%	11%	-14%	0%[10 µM]
CC(C)CN1CCCC2(CCN(C(=O)c3cccc(F)c3)CC2)C1	22%	0	.	.	-7%	?
Nc1ccc2nc[nH]c2c1	5%	-41*	?	-2%	3%	-20%
O=C(Nc1nc(-c2ccc(F)cc2)cs1)c1cnccn1	25%	-2	6%	10µM*	2%	1%[10 µM]
O=C(CSc1ccc(Cl)cc1)N1CCN(c2ccc(Cl)cc2[N+](=O)[O-])CC1	3%	.	-10%	11µM*	1%	-46%
O=C(NCC1COCCO1)c1ccc2nc(Cc3cccc(Cl)c3)oc2c1 (stereo unspecified)	.	.	.	.	23%	.
Cc1ccc(NC(=O)CN2C(=O)N/C(=C/c3ccc(C)o3)C2=O)cc1	3%	-3	?	23%	?	-17%
CN(CC(=O)Nc1cccnc1)S(=O)(=O)c1ccc(Br)cc1	.	.	.	.	-8%	.
COCCCN1C(=O)N(c2ccc(F)cc2)C(=O)C1CC(=O)Nc1ccc(OC)cc1 (stereo unspecified)	.	0	.	.	-13%	.
COc1cc(N(C)C)ccc1C=c1c2ccccc2n2c1cc(-c1ccccc1)[n+]2C	.	.	.	.	79µM*	.
COCCCN=C1NN=C(c2cc(C)n(-c3ccccc3F)c2C)CS1	1%	-3	32µM*	?	-4%	-114%
O=C1/C(=C/c2ccco2)SC(=S)N1C1CCS(=O)(=O)C1 (stereo unspecified)	37%	-45*	1%	4.5µM*	-5%	-98%[10 µM]
CC#CCN1c2ccccc2[C@]23C[C@@H](C(=O)OC)N(S(=O)(=O)c4c(C)noc4C)C2=NC(C(=O)OC)=C(C(=O)OC)[C@H]13	4%[14.2 µM]	2	4%[11.4 µM]	.	.	-12%[10 µM]
O=C(/C=C/c1ccccc1)NC(NC(=S)Nc1ccc(Cl)cc1)C(Cl)(Cl)Cl (stereo unspecified)	-2%	1	2%	-16%	?	-59%
COc1ccc(-c2cc(CNC(C)=O)on2)cc1	7%	0	2%	-6%	14%	-9%
O=c1c2ccccc2[nH]c2ccc(O)cc12	.	-10	.	.	6%	.
SMILES	RGS12 GoLoco inh	FBPA coupling cs	KDM4E inh	HttQ103 aggreg	VDR inh	HTT cytoprotect
Cc1ccc(-n2cccn2)cc1	8%	-1	2%	15%[9.22 µM]	-5%	7%[10 µM]
Cc1ccc(C(=O)Nc2cc(C(C)C)c(O)c(C(C)C)c2)cc1	12%	-1	0%	10µM*	-4%	.
CCCCCCCC1=CC2=C(Cl)C(=O)C(C)(OC(C)=O)C(=O)C2=CN1C (stereo unspecified)	-4%	-29	-5%	.	71µM*	-51%
CC1C(=O)C(=O)C=CN1C (stereo unspecified)	.	.	.	-6%	-7%	-4%
Cc1cc(C)cc(NC(=O)Cn2cc(C(=O)C3CCCCC3)c3ccccc32)c1	.	.	.	.	-4%	.
Nc1ncnc2oc(-c3ccco3)c(-c3ccco3)c12	44%	-31*	?	10%	-16%	-4%[1.9 µM]
COc1ccc(NC(=O)/C(Cl)=C(/Cl)S(=O)(=O)Cc2ccccc2)cn1	0%	0	7%	?	35µM*	-87%[10 µM]
O=C(O)C(c1ccccc1)N1C(=O)/C(=C\c2ccc(-c3ccccc3Cl)o2)SC1=S (stereo unspecified)	.	2	.	.	50µM*	.
Cc1c(N=NC2=C(O)CCCC2=O)c(=O)n(-c2ccccc2)n1C	18µM*	-15	-8%	22%	2%	-8%[10 µM]
CCC(=O)C1=C(O)C(c2cccc(Oc3ccccc3)c2)CCC1=O (stereo unspecified)	0%	4	-7%	10µM*	-2%	-6%
Cc1ccc(-c2ccc(CCC(=O)O)n2C(C)C)cc1	-10%	11	?	4%	0%	-3%
Cn1c(/C(C#N)=C/c2cccc(O)c2)nc2ccccc21	18%	0	-3%	.	79µM*	.
Cc1ccsc1C1NC(=O)c2c(sc3c2CCCC3)N1 (stereo unspecified)	-4%	0	?	28µM*	?	21%[10 µM]
Cc1cc(C)c(NC(=O)CCCN2C(=O)COc3ccc(C)cc32)c(C)c1	.	.	.	.	1%	.
Cc1ccc(-n2c(O)c(/C=N/NC(=O)C3COc4ccccc4O3)c3ccccc3c2=O)cc1 (stereo unspecified)	80%	5	?	?	0%	.
Cc1ccc(NC(=O)COC(=O)CC2CCCC2)cc1Cl	10%	-12	-2%	28%	.	-17%[10 µM]
COc1ccc(Cl)cc1NC(=O)C(C)n1c(=O)cc(C(F)(F)F)c2c(C)nn(C)c21 (stereo unspecified)	.	.	.	.	14%	.
CCOC(=O)c1ccc(N2C(=O)C=CC2=O)cc1	-29%	-4	2%	22µM*	50µM*	-96%
C[C@H](O/N=C1/[C@H]2O[C@@H]2[C@@H](O)[C@H]2[C@H]1CCn1c(=O)n(-c3ccccc3)c(=O)n12)c1cn([C@H]2COC[C@H]2O)nn1	.	2	.	.	.	3%[10 µM]
C=CCOC(=O)C(=O)/C=C/c1csc2ccccc12	14%	-3	-28%	-12%[9.22 µM]	45µM*	7%[10 µM]
COc1ccc(N=c2scc(-c3ccc(S(=O)(=O)N4CCOCC4)cc3)n2CCCO)cc1	-6%	-2	-4%	13µM*	.	11%[10 µM]
Cc1cc(C)c(S(=O)(=O)Oc2ccccc2[N+](=O)[O-])c(C)c1	.	.	.	.	-7%	.
CC1(C)CC2(CC(c3ccccc3F)c3ccc(O)c(O)c3O2)NC(=S)N1 (stereo unspecified)	-23%	-5	10µM*	25%[9.22 µM]	22%	23%[10 µM]
O=C1CC(=O)CC(c2ccccc2)C1	9%	4	4%	0%	?	-12%
Cc1oc2c(O)c(O)ccc2c(=O)c1-c1ccc(Cl)cc1	.	0	.	.	-18%	.
